# In PubChem BioAssay (NCI):
# The panel holds about 83,000 compounds, 20% with a hit somewhere; the sample as a whole holds those more often.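 Method: cells in 96-well plates; compound added at one concentration; 48 h incubation; percent growth measured; values under 10 scored active.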 Values without a mark were called inactive. Calls of active or inactive are those of the source.
# Legend:
# Test in all cases: NCI-60 one-dose screen, 48 h (100 = growth as untreated, 0 = no growth, -100 = all killed)
# Conditions in all cases: 10 µM unless noted
# [1] = test system: T-47D breast
# [2] = test system: BT-549 breast
# [3] = test system: MDA-MB-435 melanoma
# [4] = test system: SW-620 colon
# [5] = test system: MCF7 breast
# [6] = test system: HCT-116 colon
# [7] = test system: HCC-2998 colon
# [8] = test system: KM12 colon
SMILES,growth [1],growth [2],growth [3],growth [4],growth [5],growth [6],growth [7],growth [8]
N#CC(C(=O)/C(=N/NC(=O)c1ccccc1O)C(C#N)c1ccccc1)c1ccccc1 (configuration not stated),24.9%,44.2%,24.1%,80.2%,55.3%,14.7%,85.9%,46.5%
COc1ccc(C(=O)CSc2nc(-c3cc(OC)ccc3OC)cc(-c3ccc(Cl)cc3)c2C#N)cc1,32.3%,10.8%,26%,50.7%,46.5%,30.2%,78.3%,48.3%
COc1cc2c(-c3cc4c(cc3CNCCc3ccc5c(c3)OCO5)OCO4)cccc2c(OC)c1O,67.3%,91.3%,96.9%,85.4%,76.8%,60.7%,42.7%,96.5%
COc1cc2oc(-c3cccc(C(=O)Nc4ccccc4)c3)cc(=O)c2c(O)c1OC,55.8%,60.1%,58.3%,94.3%,78.1%,46.3%,89.7%,57.8%
Cn1ccnc1C(=O)/C=C/c1ccc(CC(=O)NC2CCCCC2)cc1,47.9%,54.1%,54.1%,23.1%,44.3%,21.5%,100%,28.9%
O=C1NN(C(=O)c2ccccc2)C(c2ccc(Cl)c(Cl)c2)=C/C1=C\c1ccc([N+](=O)[O-])cc1,76.7%,52.4%,86.5%,42.9%,83.6%,90.7%,44.6%,51.7%
O=C(O)c1ccc(-c2nn(-c3ccc(C(F)(F)F)cc3)cc2CNc2ccc(Oc3ccccc3)cc2)cc1,65%,90.6%,87.5%,93.9%,70.3%,60.8%,115%,59.5%
Cc1cc2nc3c4cccc(O)c4n(CCN(C)C)c3nc2cc1C,64.3%,77.4%,45.4%,20.6%,23.5%,22%,24.5%,37.7%
Oc1ccc(C2c3ccccc3Oc3ccccc32)c2cccnc12,31.1%,29.3%,27.3%,23.5%,17.4%,20.1%,35.4%,–
O=C1Nc2ccc(F)cc2/C1=C\c1c(-c2ccccc2)nc2ccccn12,61.8%,65.9%,-10.1% (active),49.8%,61.3%,63.8%,93.3%,45.7%
Nc1n[nH]c2cccc(C#Cc3cccc(C(=O)Nc4cc(CN5CCOCC5)cc(C(F)(F)F)c4)c3)c12,37.1%,57.9%,23.4%,30.9%,44.2%,14.1%,45%,13.1%
COc1cc2nc(-c3ccc(Cl)cc3)cc(OCCCN3CCC(O)CC3)c2cc1OC,44.3%,34.9%,-10.7% (active),51.2%,48.9%,17.9%,69.9%,37.2%
Cn1c(-c2c(N)n(CCCN3CCOCC3)c3nc(C#N)c(C#N)nc23)nc2ccccc21,49.9%,35.6%,79.3%,39.7%,52.9%,22.7%,80%,75.6%
COc1ccc(C(=O)Cn2c(C(=O)c3ccccc3)nc3ccccc32)cc1,38.1%,51.7%,-43.3% (active),10.6%,17.5%,15.7%,26.5%,20.4%
O=C(/C=C(O)/C=C/c1ccc(SC(F)(F)F)cc1)/C=C/c1ccc(SC(F)(F)F)cc1,78%,82.5%,79.2%,89.1%,52.1%,17.7%,101%,81.9%
N#C/C(=C\c1cccc(C#N)c1)c1ccccc1,78.7%,102%,100%,105%,105%,94.2%,93.1%,102%

SMILES,growth [1],growth [2],growth [3],growth [4],growth [5],growth [6],growth [7],growth [8]
O=S(=O)(NCCCNc1nccc(-c2c(-c3cccc(F)c3)nc3sccn23)n1)c1cccc(F)c1,-2.25% (active),33.3%,24%,76.7%,33.7%,48%,99.3%,30%
O=S(=O)(NCCNc1nccc(-c2c(-c3cccc(O)c3)nc3occn23)n1)c1ccccc1,74%,96%,28.5%,103%,49.4%,53.8%,113%,83.3%
COc1ccc(CNCCN2C(=O)c3ccc4c5c(ccc(c35)C2=O)C(=O)N(CCNCc2ccc(OC)c(OC)c2OC)C4=O)c(OC)c1OC,-18.4% (active),-11.4% (active),-48.2% (active),-37% (active),-67.1% (active),1.82% (active),-79.5% (active),-41.4% (active)
COc1cc2c(cc1OC)C(=O)/C(=C/c1cc(C)c(O)c(C)c1)S2,42%,36.9%,-9.36% (active),33.4%,20%,23.1%,60.4%,26.2%
NC1=NN=C(N)C1=Cc1cc2ccccc2n2nnnc12,88.4%,94.7%,108%,98.2%,89.9%,104%,108%,105%
COc1cc(/C(C)=C(\c2ccc(Cl)cc2)c2ccc(OCCN3CCCC3)cc2)ccc1F,55.1%,79.1%,51.3%,43.2%,26.5%,39.2%,57.4%,36.7%
CCCCCCCCOc1ccc(/C=N/Nc2cc(C)nc3ccc(Br)cc23)cc1,80.9%,95.6%,64.7%,8.02% (active),15.8%,6.51% (active),89.8%,57%
N#C/C(=C\c1ccc([N+](=O)[O-])s1)c1nc2cc(Cl)ccc2s1,58.7%,-6.72% (active),29.6%,1.39% (active),4.17% (active),-36.4% (active),14.9%,81.4%
COc1cc2nc(-c3ccc(C(F)(F)F)cc3)cc(OCCCN3CCCC3)c2cc1OC,38.4%,28.8%,-21.1% (active),28.6%,44.7%,23.6%,70%,36.4%
N/C(=N\C(N)=N\c1nc2ccccc2s1)c1cccc(Cl)c1,46.9%,81.1%,99.3%,98.5%,69.9%,73.8%,104%,40.8%
O=C(Nc1ccc(F)cc1)Nc1ccc(NC(=O)c2cc(Cl)nc3ccccc23)cc1,42.9%,37.2%,73.8%,65%,69%,56.9%,51%,58.5%
C/C(=N\NC(=O)CSc1nc2ccccc2c(=O)n1CCc1ccc(S(N)(=O)=O)cc1)c1ccccn1,28.4%,59.4%,33.4%,32.1%,34.5%,24.5%,39.3%,21.3%
COc1cc(-c2cc(-c3ccc(N(C)C)cc3)nc(N3CCOCC3)c2C#N)cc(OC)c1OC,29.5%,47.2%,4.97% (active),42.5%,36.2%,12.3%,19.8%,28.3%
O=C(/C=C/c1ccc[nH]1)c1ccc(-n2ccc(C(F)(F)F)n2)c(F)c1,70.9%,-2.69% (active),99.3%,103%,30.9%,85.6%,94.2%,29.6%
CCOC(=O)[C@@H]1CCCN(S(=O)(=O)c2ccc(S(=O)(=O)N(CC)CC)c(F)c2)C1,53.3%,58.5%,75.6%,86.6%,61.8%,42%,92.5%,81.9%
